Results as given in PubChem BioAssay (Tox21).
Inconclusive results are not listed. The source made the active and inactive calls. Unless noted, calls come from the whole dose curve; as a rule, active = well fitted curve in the direction sought with a large enough effect in the repeat runs; inconclusive = weak or mixed curves; inactive = no such curve, though single readings can be large; an effect the other way counts as inactive or inconclusive.

What was measured:
[1] = qHTS assay to identify small molecule antagonists of the glucocorticoid receptor (GR) signaling pathway - cell viability counter screen (AID 720693); note: nearly all actives have a fitted effect of over 55% in size
[2] = qHTS assay for identifying genotoxic compounds that show differential cytotoxicity against isogenic chicken DT40 cell lines with known DNA damage response pathways - Rad54/Ku70 mutant cell line (AID 743015); note: nearly all actives have a fitted effect of over 60% in size; note: potency is the fitted concentration of half-maximal effect
[3] = qHTS assay to identify small molecule antagonists of the androgen receptor (AR) signaling pathway - cell viability counter screen (AID 743033; note: nearly all actives have a fitted effect of over 45% in size; note: potency is the fitted concentration of half-maximal effect)
[4] = qHTS assay to identify small molecule antagonists of the androgen receptor (AR) signaling pathway using the MDA cell line - cell viability counter screen (AID 743041; note: nearly all actives have a fitted effect of over 45% in size)
Procedure, shortened: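 Cytotoxicity counter screen: MDA-kb2 AR-luc cells, compound + R1881, 16 h, 37C, 0% CO2; CellTiter-Fluor added at 15.5 h, fluorescence read after 30 min.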

[5] = qHTS assay to identify small molecule antagonists of the thyroid receptor (TR) signaling pathway - cell viability counter screen (AID 743064); note: nearly all actives have a fitted effect of over 50% in size
Procedure, shortened: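 Plate GH3.TRE-Luc cells; incubate 4 h at 37 °C; add compound, then T3 to 1 nM final; incubate 23.5 h; add CellTiter-Fluor; incubate 30 min at 37 °C, 5% CO2; read fluorescence.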

[6] = qHTS assay to identify small molecule antagonists of the thyroid receptor (TR) signaling pathway (AID 743065); note: series mostly up to about 70 µM; nearly all actives have a fitted effect of over 55% in size
Procedure, shortened: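 GH3.TRE-Luc rat pituitary cells (two TREs driving luciferase) were dosed with compound, then stimulated with 1 nM T3 (final) for 23.5 h at 37 C. ONE-Glo luminescence was the read-out, with CellTiter-Fluor fluorescence as the cytotoxicity counter-screen.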

[7] = test system: thyroid hormone receptor (rat, GH3 cells); assay: qHTS assay to identify small molecule agonists of the thyroid receptor (TR) signaling pathway (AID 743066; calls by dose curve)
[8] = biological target: Estrogen receptor (Homo sapiens) (UniProt P03372); assay: qHTS assay to identify small molecule antagonists of the estrogen receptor alpha (ER-alpha) signaling pathway (AID 743069; active = well fitted curve in the direction sought with a large enough effect in the signal ratio in the repeat runs, not every such curve was filed as active; the % refers to the signal ratio)
Procedure, shortened: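 Beta-lactamase FRET fluorescence is read after 2 hr at room temperature with LiveBLAzer B/G substrate. Before that, ER-alpha-bla HEK293 cells sit 4 hr after plating, then receive compound plus 17beta-estradiol and incubate 18 hr at 37C.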

[9] = biological target: Estrogen receptor (Homo sapiens) (UniProt P03372); assay: qHTS assay to identify small molecule agonists of the estrogen receptor alpha (ER-alpha) signaling pathway (AID 743075; calls by dose curve;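 note: HEK293 GripTite cells with ER-alpha and UAS-driven beta-lactamase reporter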)
[10] = qHTS assay to identify small molecule antagonists of the estrogen receptor alpha (ER-alpha) signaling pathway using the BG1 cell line - cell viability counter screen (AID 743081);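 note: compound given together with 17beta-estradiol as the ER stimulus; series mostly up to about 70 µM; nearly all actives have a fitted effect of over 45% in size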
Aromatase (Homo sapiens) = Aromatase (Homo sapiens) (UniProt P11511); assay: qHTS assay to identify aromatase inhibitors (AID 743083); note: series mostly up to about 70 µM; nearly all actives have a fitted effect of over 55% in size
[11] = qHTS assay for identifying genotoxic compounds that show differential cytotoxicity against isogenic chicken DT40 cell lines with known DNA damage response pathways - wild type cell line (AID 743012); note: nearly all actives have a fitted effect of over 60% in size
Procedure, shortened: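 CellTiter-Glo luminescence readout of viability in wild type DT40 cells after 40 h compound exposure at 37 C/5% CO2; 300 cells/well; reagent incubated 30 min at room temperature before reading.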

[12] = qHTS assay for identifying genotoxic compounds that show differential cytotoxicity against isogenic chicken DT40 cell lines with known DNA damage response pathways - Rev3 mutant cell line (AID 743014); note: nearly all actives have a fitted effect of over 55% in size
[13] = qHTS assay to identify small molecule antagonists of the estrogen receptor alpha (ER-alpha) signaling pathway - cell viability counter screen (AID 743074; calls by dose curve;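 note: HEK293 cells carrying ER-alpha-UAS-bla reporter stimulated with 17beta-estradiol; nearly all actives have a fitted effect of over 45% in size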)
[14] = biological target: Androgen receptor (Homo sapiens) (UniProt P10275); assay: qHTS assay to identify small molecule agonists of the androgen receptor (AR) signaling pathway using the MDA cell line (AID 743040; note: nearly all actives have a fitted effect of over 20% in size)
Procedure, shortened: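 Luciferase read-out, ONE-Glo, 30 min RT. Cells: MDA-kb2 AR-luc, MMTV promoter with AR and GR response elements. Compound exposure 16 h, 37C, 0% CO2, after 5 h pre-incubation. qHTS agonist mode.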

[15] = biological target: Androgen receptor (Homo sapiens) (UniProt P10275); assay: qHTS assay to identify small molecule antagonists of the androgen receptor (AR) signaling pathway using the MDA cell line (AID 743042; note: nearly all actives have a fitted effect of over 55% in size)
Procedure, shortened: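 MDA-kb2 breast carcinoma cells carrying MMTV-luciferase (AR/GR responsive) were co-treated with compounds and the agonist R1881 for 16 h at 37C. Inhibition read as ONE-Glo luminescence; CellTiter-Fluor fluorescence measured in parallel for cytotoxicity.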

[16] = qHTS assay to identify small molecule antagonists of the estrogen receptor alpha (ER-alpha) signaling pathway using the BG1 cell line (AID 743080; calls by dose curve;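 note: BG1 cells stimulated with 17beta-estradiol alongside compound; series mostly up to about 70 µM; nearly all actives have a fitted effect of over 25% in size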)
Procedure, shortened: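 Luminescence from a 4×ERE-luciferase reporter in BG1-Luc-4E2 cells served as read-out. Cells, pre-cultured 5 days in stripped-serum phenol-red-free medium, were exposed to compound with 17beta-estradiol co-stimulation for 21.5 h at 37 C.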

[17] = biological target: Estrogen receptor (Homo sapiens) (UniProt P03372); assay: qHTS assay to identify small molecule agonists of the estrogen receptor alpha (ER-alpha) signaling pathway using the BG1 cell line (AID 743079); note: nearly all actives have a fitted effect of over 20% in size

Measured: Potency

Estrogen receptor (Homo sapiens), sequence (P03372 whole entry, looked up): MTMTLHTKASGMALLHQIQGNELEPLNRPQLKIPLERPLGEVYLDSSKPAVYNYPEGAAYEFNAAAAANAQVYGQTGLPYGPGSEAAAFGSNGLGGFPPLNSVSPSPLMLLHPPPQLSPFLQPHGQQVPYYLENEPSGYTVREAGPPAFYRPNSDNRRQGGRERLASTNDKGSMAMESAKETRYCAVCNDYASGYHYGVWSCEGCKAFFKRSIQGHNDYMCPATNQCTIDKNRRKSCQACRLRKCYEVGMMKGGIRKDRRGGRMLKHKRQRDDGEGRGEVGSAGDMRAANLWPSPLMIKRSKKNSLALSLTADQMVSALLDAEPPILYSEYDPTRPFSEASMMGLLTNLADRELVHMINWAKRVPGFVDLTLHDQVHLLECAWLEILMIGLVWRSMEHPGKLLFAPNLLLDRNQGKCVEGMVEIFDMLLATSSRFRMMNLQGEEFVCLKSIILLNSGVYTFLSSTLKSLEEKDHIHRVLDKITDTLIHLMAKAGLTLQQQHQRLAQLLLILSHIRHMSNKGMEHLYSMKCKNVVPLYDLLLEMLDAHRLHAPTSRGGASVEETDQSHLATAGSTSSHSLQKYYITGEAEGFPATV
Aromatase (Homo sapiens), sequence (P11511 whole entry, looked up): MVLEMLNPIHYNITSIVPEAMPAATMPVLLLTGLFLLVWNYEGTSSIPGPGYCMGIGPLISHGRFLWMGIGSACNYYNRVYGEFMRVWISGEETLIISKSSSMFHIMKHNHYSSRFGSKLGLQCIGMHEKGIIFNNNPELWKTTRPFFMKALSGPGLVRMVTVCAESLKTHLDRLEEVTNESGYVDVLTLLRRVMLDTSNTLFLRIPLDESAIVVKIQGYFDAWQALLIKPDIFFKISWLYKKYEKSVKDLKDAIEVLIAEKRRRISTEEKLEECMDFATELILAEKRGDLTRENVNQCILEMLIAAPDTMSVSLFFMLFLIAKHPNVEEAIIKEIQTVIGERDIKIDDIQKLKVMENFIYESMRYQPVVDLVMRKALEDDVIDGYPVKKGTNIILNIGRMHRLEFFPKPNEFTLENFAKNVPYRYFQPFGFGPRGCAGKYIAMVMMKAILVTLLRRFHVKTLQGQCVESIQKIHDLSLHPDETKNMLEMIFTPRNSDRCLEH
Androgen receptor (Homo sapiens), sequence (P10275 whole entry, looked up): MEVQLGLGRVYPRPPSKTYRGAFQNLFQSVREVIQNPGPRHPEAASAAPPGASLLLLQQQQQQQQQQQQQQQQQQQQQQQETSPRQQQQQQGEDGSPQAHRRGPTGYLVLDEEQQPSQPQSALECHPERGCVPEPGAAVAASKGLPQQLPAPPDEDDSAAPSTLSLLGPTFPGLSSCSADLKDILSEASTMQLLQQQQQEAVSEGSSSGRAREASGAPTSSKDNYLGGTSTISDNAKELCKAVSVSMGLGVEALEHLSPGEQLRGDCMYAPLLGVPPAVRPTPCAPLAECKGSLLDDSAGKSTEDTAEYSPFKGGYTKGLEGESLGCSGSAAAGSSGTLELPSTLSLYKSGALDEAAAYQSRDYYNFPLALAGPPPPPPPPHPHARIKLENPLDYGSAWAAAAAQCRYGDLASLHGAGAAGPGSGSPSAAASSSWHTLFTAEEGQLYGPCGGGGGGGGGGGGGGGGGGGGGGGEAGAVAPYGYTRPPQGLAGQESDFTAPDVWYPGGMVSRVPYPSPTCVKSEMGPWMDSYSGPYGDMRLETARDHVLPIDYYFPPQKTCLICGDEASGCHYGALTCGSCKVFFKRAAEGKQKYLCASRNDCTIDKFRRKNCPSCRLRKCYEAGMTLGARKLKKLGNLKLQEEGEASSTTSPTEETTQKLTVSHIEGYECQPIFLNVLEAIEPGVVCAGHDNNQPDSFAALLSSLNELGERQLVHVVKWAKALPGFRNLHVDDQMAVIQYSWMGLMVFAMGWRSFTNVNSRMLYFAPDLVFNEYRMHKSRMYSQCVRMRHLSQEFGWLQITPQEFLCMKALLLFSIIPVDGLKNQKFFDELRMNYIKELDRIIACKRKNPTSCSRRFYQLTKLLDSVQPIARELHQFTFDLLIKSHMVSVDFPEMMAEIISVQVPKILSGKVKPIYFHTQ

O=C(/N=N/C(=O)OCc1ccccc1)OCc1ccccc1
active: [2] 61.1 µM
inactive: [1] | [3] | [4] | [5] | [6] | [7] | [8] | [9] | [10] | Aromatase (Homo sapiens)

Nc1nnc(-c2cccc(Cl)c2Cl)c(N)n1
inactive: [11] | [12] | [2] | [3] | [4] | [5] | [6] | [7] | [13] | [10] | Aromatase (Homo sapiens)

CC(CO)c1ccccc1 (stereo not given)
inactive: [11] | [12] | [2] | [3] | [14] | [4] | [15] | [5] | [6] | [7] | [8] | [13] | [9] | [16] | [10] | Aromatase (Homo sapiens)

On1nnc2ccccc21
inactive: [1] | [4] | [5] | [6] | [7] | [8] | [9] | [17] | [16] | [10] | Aromatase (Homo sapiens)
active: [3] 0.616 µM
